ERp5 inh: blocks human ERp5 reductase activity on insulin. ERp5 insulin aggregation, absorbance 650 nm, 90 min. inhibition, % at 9.99 µM. 350,000 tested, 0.05% active. AID 651711;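 active = mean replicate inhibition above about 25%, with every replicate also reaching it, limit read from the data, passing the limit was not always enough; inconclusive = only one of those two criteria met; inactive = neither criterion met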
AF4-AF9 inh: inhibitors of human MLL-AF4/AF9 interaction; P42568; AlphaScreen, biotin-AF4 peptide binding to FLAG-AF9; inhibition, % at 10 µM; 350,000 tested, 0.47% active;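 active = every replicate reaching a set inhibition limit, whatever the replicate mean, cut at about 25% in these data; inconclusive = mean inhibition reaches that limit but some replicates miss it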;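 also: 0% = plate neutral control median and 100% = total signal loss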
DENV2 CPE: inhibitors of DENV2 cytopathic effect | DENV2-infected cells, cytopathic effect rescue, plate reader | CPE inhibition, % at 9.99 µM | 350,000 tested, 1.7% active; in the data active = CPE inhibition above about 20%, passing the limit was not always enough; inconclusive = no clear call, values can overlap the other calls; tested in BHK-21 cells;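 also: 0% = median of neutral control wells and 100% = median of positive control wells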
ERAP1 HTS inh: blocks human ERAP1 aminopeptidase activity; Q9NZ08; recombinant ERAP1, Leu-AMC fluorescence, 60 min; inhibition, % at 10.7 µM; 340,000 tested, 0.15% active; AID 652197;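 active = mean replicate inhibition of at least 30%, or all replicates individually reaching that 30% level; inactive = mean below 30% and not every replicate reaching it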;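 also: 0% = neutral control wells and 100% = L-leucinethiol positive control wells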
Target sequence (Q9NZ08 whole entry, looked up): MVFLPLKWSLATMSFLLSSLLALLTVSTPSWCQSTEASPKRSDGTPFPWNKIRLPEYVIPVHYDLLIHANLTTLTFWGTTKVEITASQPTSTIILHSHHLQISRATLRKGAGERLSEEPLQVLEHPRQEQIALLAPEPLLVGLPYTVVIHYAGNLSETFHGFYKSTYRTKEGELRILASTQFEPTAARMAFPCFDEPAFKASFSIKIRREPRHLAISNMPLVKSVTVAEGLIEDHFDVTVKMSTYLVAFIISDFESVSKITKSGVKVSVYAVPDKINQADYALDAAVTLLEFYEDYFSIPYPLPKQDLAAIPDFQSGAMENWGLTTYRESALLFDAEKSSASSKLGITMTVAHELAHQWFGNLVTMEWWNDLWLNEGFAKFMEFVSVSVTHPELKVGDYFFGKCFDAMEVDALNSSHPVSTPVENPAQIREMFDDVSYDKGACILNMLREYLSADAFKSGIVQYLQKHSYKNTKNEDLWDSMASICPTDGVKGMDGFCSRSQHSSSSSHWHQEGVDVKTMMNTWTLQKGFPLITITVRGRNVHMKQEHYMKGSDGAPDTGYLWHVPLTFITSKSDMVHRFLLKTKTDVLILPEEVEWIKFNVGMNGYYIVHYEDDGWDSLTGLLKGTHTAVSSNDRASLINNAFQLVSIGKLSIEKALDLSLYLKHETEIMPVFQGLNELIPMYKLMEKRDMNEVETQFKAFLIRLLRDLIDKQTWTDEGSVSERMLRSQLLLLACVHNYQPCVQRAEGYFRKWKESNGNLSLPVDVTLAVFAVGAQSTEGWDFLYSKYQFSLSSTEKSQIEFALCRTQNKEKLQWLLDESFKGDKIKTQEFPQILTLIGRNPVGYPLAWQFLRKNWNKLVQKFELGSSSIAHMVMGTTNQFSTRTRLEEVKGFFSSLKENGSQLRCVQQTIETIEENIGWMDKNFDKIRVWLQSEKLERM
PDI inh: inhibitors of human protein disulfide isomerase; 350,000 tested, 0.052% active; AID 588391; P07237; PDI insulin aggregation turbidity, A650, 90 min; inhibition, % at 10 µM;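 active = mean inhibition across replicates of 30% or more, whatever share of single replicates reach that level; inconclusive = mean inhibition below 30% while every single replicate reaches 30%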
* hit, by the source's call; ? = inconclusive; . = no result shown; ! = not confirmed by another sample. This is a sample that favours compounds with a hit; in the whole collection about 1.8% have one here.

SMILES | ERp5 inh | AF4-AF9 inh | DENV2 CPE | ERAP1 HTS inh | PDI inh
C#CCN1C(=O)[C@]2(OCCC=C[C@H]2C)c2ccccc21 | 5.6 | . | 77.1* | 4.9 | .
O=C1c2oc3ccc(F)cc3c(=O)c2C(c2cccc(O)c2)N1CCCN1CCOCC1 (stereo unspecified) | 2.8 | -2.8 | -0.6 | -1.6 | .
Cc1ccc(SC(=O)c2c(C)noc2-c2cc(C)on2)cc1 | 2.3 | 0.3 | 41.4* | . | 1.7
CO[C@@H]1CN(C)C(=O)c2cc(NC(=O)CC(F)(F)F)ccc2OC[C@H](C)N(C(=O)c2ccccc2F)C[C@H]1C | 8.3 | . | -4.6 | . | .
CC1(C(=O)Nc2cccc(OC(F)(F)F)c2)Cc2c(-c3cccc(C(N)=O)c3)ccnc2O1 (stereo unspecified) | -1.4 | -2.1 | 20.7* | 0.4 | -5.6
CNC[C@@H]1Oc2ccc(NC(=O)CCN3CCOCC3)cc2C(=O)N([C@@H](C)CO)C[C@H]1C | -1.9 | -5.0 | -11.8 | 0.0 | .
CCN1CCN(Cc2ccc(NC(=O)c3ccc(C)c(NC(=O)c4nccnc4N)c3)cc2C(F)(F)F)CC1 | 4.1 | 17.1 | ? | 1.9 | -3.5
CC[C@H]1c2[nH]c3ccccc3c2C[C@H]2C(=O)N(c3ccc(F)cc3)C(=O)N21 | -0.1 | -8.2 | 56.7* | 1.3 | .
O=C(O)CCCCC1SCC2NC(=O)NC21 (stereo unspecified) | -1.8 | 70.3* | -2.1 | -1.9 | .
Nc1ccc(CCS(N)(=O)=O)cc1 | . | . | . | . | 0.3
CC(=O)Nc1ccc(NC(=O)CSc2nnc(-c3cccs3)n2N)cc1 | -0.2 | -1.5 | 59.6* | 0.1 | 6.5
O=C(Cc1ccccn1)N[C@@H]1CC[C@H](CCn2cc(-c3cccnc3)nn2)O[C@H]1CO | -2.1 | 0.1 | -0.1 | -4.9 | .
C[C@H]1CCCCO[C@H](CN(C)C)[C@@H](C)CN([C@@H](C)CO)C(=O)c2cc(NC(=O)Nc3ccc(F)cc3)ccc2O1 | -3.3 | 1.9 | 13.7 | -4.7 | .
Cc1noc(C)c1S(=O)(=O)Nc1ccc2c(c1)C(=O)N([C@H](C)CO)C[C@@H](C)[C@@H](CN(C)S(=O)(=O)c1cn(C)cn1)OCCCC[C@H](C)O2 | 2.2 | -0.1 | -3.0 | 0.6 | .
NC(=O)C1CCN(c2nc(-c3ccccc3F)cs2)CC1 | 2.8 | 2.6 | 1.5 | -0.9 | -3.1
NC(=O)CC(NC(=O)Cc1cccc2ccccc12)c1ccc(NCCc2ccccc2F)c([N+](=O)[O-])c1 (stereo unspecified) | -5.0 | 2.7 | 21.3* | -0.3 | -1.2
CC(/C=N/NC(=O)c1nn(C)c(C)c1Br)=C\c1ccccc1 | 4.2 | 3.5 | 25.0* | 4.9 | -8.6
C[C@H](CO)N1C[C@H](C)[C@H](CN(C)C(=O)CC2CC2)Oc2cc(-c3cncnc3)ccc2S1(=O)=O | -9.5 | -0.2 | -7.6 | -0.6 | .
COc1ccc(-c2ccccc2[C@H]2[C@@H](C#N)N(C(=O)C3CC3)[C@H]2CO)cc1 | 2.7 | -1.9 | -5.5 | 1.7 | .
CC=Cc1ccc2n(c1=O)C[C@@H]1[C@@H](CO)[C@H](C(=O)NCc3ccccc3)N(CC)[C@H]21 (mixture of isomers) | 8.4 | -0.1 | 37.6* | 2.2 | .
O=C(NC[C@@H]1N[C@@H](CO)[C@H]1c1ccc(C2=CCCCC2)cc1)c1ccccc1 | . | . | -29.9 | . | .
C[C@@H]1CCCCO[C@H](CN(C)C(=O)Nc2ccc(C(F)(F)F)cc2)[C@@H](C)CN([C@H](C)CO)C(=O)c2cc(NS(=O)(=O)c3ccccc3)ccc2O1 | -3.4 | 1.0 | 37.2* | -2.9 | .
C[C@@H]1CCCCO[C@@H](CN(C)Cc2ccccc2)[C@@H](C)CN([C@@H](C)CO)C(=O)c2cc(NS(=O)(=O)c3ccc(F)cc3)ccc2O1 | 4.1 | 7.9 | -0.9 | -0.7 | .
CCCCC(=O)Nc1cc([N+](=O)[O-])ccc1Cl | 8.3 | -0.5 | 22.6* | 0.3 | 2.5
Cc1ccc([C@@H]2[C@@H]3C(=O)N(c4ccccc4)C(=O)[C@@H]3[C@]3(C)C(=O)N(CC4CC4)CC(=O)N23)o1 | 3.1 | -1.8 | 50.4* | 1.7 | -0.9
SMILES | ERp5 inh | AF4-AF9 inh | DENV2 CPE | ERAP1 HTS inh | PDI inh
O=C(C1CCCC1)N1C[C@@H]2N[C@H](C1)C2c1ccc(-c2cccc(F)c2)cc1 (stereo partly specified) | 4.0 | 3.9 | 47.3*! | -0.4 | .
O=C(Nc1ccc2oc(=O)ccc2c1)c1ccc(-c2cccc([N+](=O)[O-])c2)o1 | 16.5 | 0.0 | 27.1* | -2.1 | -2.3
Cc1cccnc1NC(=O)c1ccc(S(=O)(=O)N2CCCC2)cc1 | 0.8 | -0.4 | 64.6* | -0.5 | -2.4
COc1ccc(CN(C)C[C@H]2OCCCC[C@H](C)Oc3ccc(NS(=O)(=O)c4cccs4)cc3C(=O)N([C@H](C)CO)C[C@H]2C)cc1 | -6.0 | 5.8 | 52.3* | -1.3 | .
COc1ccc(S(=O)(=O)Nc2ccc3c(c2)C(=O)N([C@@H](C)CO)C[C@H](C)[C@H](CN(C)C(=O)Nc2ccc(C(F)(F)F)cc2)OCCCC[C@H](C)O3)cc1 | 4.1 | 1.5 | 108.7* | -0.2 | .
COc1ccc(NC(=O)Nc2ccc3c(c2)C(=O)N([C@H](C)CO)C[C@H](C)[C@H](CN(C)Cc2ccccc2)O3)cc1 | -0.8 | 6.8 | -6.6 | -1.9 | .
Cc1ccc(-c2ccc(C3[C@H]4CNC[C@@H]3N4Cc3cccc(F)c3)cc2)cc1 (stereo partly specified) | -0.1 | 0.9 | 2.5 | -1.2 | .
Cc1noc(C)c1NC(=O)N[C@H]1CC[C@H](CCNC(=O)C2CC2)O[C@@H]1CO | 5.6 | -2.4 | 6.5 | 1.4 | .
C[C@@H]1CCCCO[C@H](CN(C)C(=O)C2CCCCC2)[C@@H](C)CN([C@H](C)CO)C(=O)c2cc(NS(=O)(=O)c3ccc(Cl)cc3)ccc2O1 | -2.5 | -3.2 | 3.4 | 0.9 | .
Cn1c(COc2ccccc2)nnc1SCC(=O)Nc1ccc2c(c1)OCO2 | -6.7 | . | . | -0.2 | 0.8
Cc1noc(C)c1NC(=O)N1C[C@H](O)COC[C@H]2O[C@H](CC(=O)NCC3CCCCC3)CC[C@@H]21 | -2.0 | -0.1 | 4.8 | 2.0 | .
CC(C)C(NS(=O)(=O)c1ccc2c(c1)C(C)(C)C(=O)N2C)C(=O)NCc1ccccc1Cl (stereo unspecified) | 4.0 | -9.3 | 79.9* | -3.2 | -1.7
Cc1cc(-c2onc(C)c2C(=O)N/N=C/c2ccccc2)no1 | 0.9 | 0.7 | -5.4 | -1.7 | -1.8
COc1ccc2c3c(n(C)c2c1)[C@@H](CO)N(C(=O)C1CCCC1)CC31CCN(C)CC1 | 4.3 | . | -5.2 | . | .
CCOC(=O)C1(C)CCN1C(=O)c1cccc(OC)c1 (stereo unspecified) | -4.1 | 1.5 | 42.3* | 2.2 | 12.1
CCCNC(=O)C[C@@H]1C[C@@H]2c3cc(NC(=O)c4cccnc4)ccc3O[C@@H]2[C@H](CO)O1 | . | . | 1.6 | . | .
C[C@@H]1CN([C@H](C)CO)C(=O)Cc2cc(NC(=O)CCC(F)(F)F)ccc2O[C@@H]1CN(C)CC1CC1 | 4.1 | -1.0 | -3.7 | -5.1 | .
CCCNC(=O)C[C@H]1CC[C@@H]2[C@@H](COc3ccc(NC(=O)Cc4ccccc4)cc3C(=O)N2C)O1 | 3.7 | 1.3 | 3.6 | 0.4 | .
COCCNC(=O)c1ccc2c3n(nc2c1)-c1ccc(Cl)cc1CO3 | 3.8 | . | 121.8* | 4.2 | 7.9

Screening data deposited in PubChem by Broad Institute.
